Experimental data from ChEMBL document CHEMBL4513141, “CO-ADD screening of NIH (USA) - Clinical Collection” (2021).
Potency and affinity values are given separately.

Tests used:
[1] = tested on: Klebsiella pneumoniae; conditions: Concentration 20 uM; ASSAY_TEST Inhibition of Bacterial Growth; detection method Absorption (OD600); MEDIA CAMHB; plate type 384well; NBS; CORNING #3640; time 18 hr
[2] = tested on: Candida albicans; conditions: 20 µM
[3] = tested on: Cryptococcus neoformans; conditions: Concentration 20 uM; ASSAY_TEST Inhibition of Fungal Growth; detection method Resazurin; Absorption (OD600-OD570); plate type 384well; NBS; CORNING #3640

Compound `CC12CCC(=O)C=C1CCC1C2CCC2(C)C1CCC2(O)C(=O)CO` (stereo not given) has an Inhibition [1] of 8.14%, an Inhibition [2] of 3.12% and an Inhibition [3] of -0.13%.
With `Nc1ccc(O)c(C(=O)O)c1` [MESALAMINE] the Inhibition [2] was 1.32% and the Inhibition [3] was 3.98%.
`CNC(=C[N+](=O)[O-])NCCSCc1csc(CN(C)C)n1` [NIZATIDINE] showed an Inhibition [1] of 14.45%, an Inhibition [2] of 0.73% and an Inhibition [3] of -0.19%.
`CC(=O)O[C@]1(C(C)=O)CC[C@H]2[C@@H]3C=C(C)C4=CC(=O)CC[C@]4(C)[C@H]3CC[C@@]21C` [MEGESTROL ACETATE] showed an Inhibition [1] of 7.28%, an Inhibition [2] of 5.92% and an Inhibition [3] of -0.12%.
`C#C[C@]1(O)CC[C@H]2[C@@H]3CCc4cc(O)ccc4[C@H]3CC[C@@]21C` [ETHINYL ESTRADIOL] was tested, and the Inhibition [1] was 16.78%, the Inhibition [2] was 2.87% and the Inhibition [3] was -5.67%.
For `Nc1nc(=O)c2nc(CNc3ccc(C(=O)N[C@@H](CCC(=O)O)C(=O)O)cc3)cnc2[nH]1` [FOLIC ACID], the Inhibition [1] was 12.05%, the Inhibition [2] was 1.12% and the Inhibition [3] was -7.28%.
For `CCOC(=O)[C@H](CCc1ccccc1)N[C@@H](C)C(=O)N1Cc2ccccc2C[C@H]1C(=O)O.Cl` [QUINAPRIL HYDROCHLORIDE], the Inhibition [1] was 14.37%, the Inhibition [2] was 3.86% and the Inhibition [3] was -5.15%.
With `CS(=O)(=O)O.Cc1ccc(NC(=O)c2ccc(CN3CCN(C)CC3)cc2)cc1Nc1nccc(-c2cccnc2)n1` [IMATINIB MESYLATE] the Inhibition [1] was 14.57%, the Inhibition [2] was 2.45% and the Inhibition [3] was 9.11%.
For `Nc1ccc(S(=O)(=O)c2ccc(N)cc2)cc1` [DAPSONE], the Inhibition [1] was 5.01%, the Inhibition [2] was -0.53% and the Inhibition [3] was 0.91%.
In the case of `O=C(O[C@H]1[C@H](Oc2ccccc2COC(=O)C2(O)C=CCCC2=O)O[C@H](CO)[C@@H](O)[C@@H]1O)c1ccccc1` (stereo not given in full) [TREMULACIN], the Inhibition [1] is reported as 9.15%, the Inhibition [2] is reported as 3.13% and the Inhibition [3] is reported as -9.11%.
In the case of `NNC(=O)c1ccncc1` [ISONIAZID], the Inhibition [1] is reported as 6.54%, the Inhibition [2] is reported as 3.95% and the Inhibition [3] is reported as -3.6%.
With `COC(=O)C1=C(C)NC(C)=C(C(=O)O[C@@H]2CCCN(Cc3ccccc3)C2)[C@@H]1c1cccc([N+](=O)[O-])c1.Cl` the Inhibition [1] was -2.17%, the Inhibition [2] was 3.91% and the Inhibition [3] was -18.39%.
`COC(=O)[C@H](c1ccccc1Cl)N1CCc2sccc2C1` [CLOPIDOGREL] gave an Inhibition [1] of 14.99%, an Inhibition [2] of 2.18% and an Inhibition [3] of -8.15%.
`CC1(C)O[C@@H]2C[C@H]3[C@@H]4C[C@H](F)C5=CC(=O)C=C[C@]5(C)[C@@]4(F)[C@@H](O)C[C@]3(C)[C@]2(C(=O)CO)O1` [FLUOCINOLONE ACETONIDE] was tested, and the Inhibition [1] was -0.92%, the Inhibition [2] was 5.45% and the Inhibition [3] was 6.47%.
In the case of `CCCc1nc(C)c2c(O)nc(-c3cc(S(=O)(=O)N4CCN(CC)CC4)ccc3OCC)nn12.O=C(O)CC(O)(CC(=O)O)C(=O)O`, the Inhibition [1] is reported as 10.86%, the Inhibition [2] is reported as 4.67% and the Inhibition [3] is reported as -15.39%.
`CCCC1O[C@@H]2C[C@H]3[C@@H]4CCC5=CC(=O)C=C[C@]5(C)[C@H]4[C@@H](O)C[C@]3(C)[C@]2(C(=O)CO)O1` (stereo not given in full) [BUDESONIDE] gave an Inhibition [1] of 10.57%, an Inhibition [2] of 2.59% and an Inhibition [3] of -1.35%.
`CC(=CCC1=C(C)C(=O)c2ccccc2C1=O)CCCC(C)CCCC(C)CCCC(C)C` (stereo not given) gave an Inhibition [1] of 6.75%, an Inhibition [2] of 3.2% and an Inhibition [3] of 1.23%.
`CC1(C)S[C@@H]2[C@H](NC(=O)[C@H](N)c3ccc(O)cc3)C(=O)N2[C@H]1C(=O)O` [AMOXICILLIN] showed an Inhibition [1] of 10.29%, an Inhibition [2] of 9.25% and an Inhibition [3] of -2.09%.
With `COc1cc(C[C@@H](CO)[C@H](CO)Cc2ccc(O)c(OC)c2)ccc1O` [(+)-SECOISOLARICIRESINOL] the Inhibition [1] was 5.83%, the Inhibition [2] was 4.22% and the Inhibition [3] was 1.62%.
`CCCN(CCC)S(=O)(=O)c1ccc(C(=O)O)cc1` [PROBENECID] was tested, and the Inhibition [1] was 16.52% and the Inhibition [3] was -7.72%.
Compound `O=C1N[C@H](C(=O)O)CS1` [PROCYSTEINE] has an Inhibition [1] of 8.75%, an Inhibition [2] of 3.85% and an Inhibition [3] of -5.5%.
Work on `Cc1ncc([N+](=O)[O-])n1CC(C)O` (stereo not given) [SECNIDAZOLE] yielded an Inhibition [1] of 8.29%, an Inhibition [2] of 1.89% and an Inhibition [3] of 0.36%.
Compound `CC(=O)OCC(=O)NCCCOc1cccc(CN2CCCCC2)c1.Cl` [ROXATIDINE ACETATE HYDROCHLORIDE] has an Inhibition [1] of 15.18%, an Inhibition [2] of 3.06% and an Inhibition [3] of -4.65%.
`CN(C)CCCSc1ccccc1NC(=O)/C=C/c1ccccc1.Cl.O` gave an Inhibition [1] of 18.81%, an Inhibition [2] of 2.74% and an Inhibition [3] of -8.97%.
